# Screening data deposited in PubChem BioAssay by several laboratories.
# Ba/F3 V617F tox: lowers viability of Ba/F3 cells expressing EpoR and JAK2V617F. inhibition, % at 5.6 µM. ATP luminescence. actives 1.1% (n = 220,000). AID 1446;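 active = inhibition above the campaign mean plus 3 SD over all tested compounds, cut at about 24% in these data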;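 also: cytokine-independent growth of Ba/F3 cells driven by EpoR plus mutant JAK2; 0% = DMSO-treated cells and 100% = JAK inhibitor I control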
# APP transl inh: APP translation inhibition; SH-SY5Y APP 5'UTR-luciferase reporter, luminescence; inhibition, % at 2 µM; actives 0.82% (n = 190,000);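 active = inhibition above a set limit, derived from the sample mean plus 3 SD, cut at about 45% in these data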
# KLF5 inhibitor: inhibitors of KLF5 expression; actives 0.23% (n = 290,000); DLD-1 KLF5 promoter-luciferase reporter, luminescence; inhibition, % at 5 µM;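 active = inhibition above a per-plate limit of that plate's mean compound inhibition plus 3 SD, cut at about 60% in these data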;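 also: 0% = DMSO wells and 100% = LY294002 at 200 µM; higher means less KLF5 promoter-driven luciferase light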
# BaF3 parental: reduces parental Ba/F3 cell viability, JAK2V617F counter-screen | CellTiter-Glo ATP luminescence | actives 1.1% (n = 220,000) | inhibition, % at 5.6 µM;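 active = inhibition above a per-campaign cutoff, the mean inhibition of all tested compounds plus 3 SD, cut at about 27% in these data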;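 also: 0% = DMSO wells and 100% = JAK Inhibitor I control wells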
# IEC-6 cytotox: IEC-6 cytotoxicity, counter-screen for KLF5 inhibitors. luminescence viability. inhibition, % at 5 µM. actives 0.78% (n = 290,000). AID 1825; in the data active = inhibition above about 22%;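 also: 0% = plate median of test compound wells and 100% = cytotoxic reference compound wells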
# BaF3 tox 2: counter-screen for JAK2V617F inhibitors: parental Ba/F3 viability inhibitors; shares compounds with Ba/F3 V617F tox; CellTiter-Glo luminescence; cells kept alive by added IL-3; inhibition, % at 5.6 µM; actives 31% (n = 580); AID 1520;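 active = cell growth inhibition above the hit limit set in the earlier mutant JAK2 cell screen, cut at about 27% in these data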;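 also: plate controls were DMSO-treated cells for no effect and JAK Inhibitor I control wells for full effect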
# JAK2V617F confrm: Ba/F3 EpoR-JAK2V617F viability loss, confirmation | shares compounds with Ba/F3 V617F tox | CellTiter-Glo luminescence | inhibition, % at 5.6 µM | actives 66% (n = 580) | AID 1521;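 active = mean inhibition above the hit cutoff derived in the earlier primary screen, cut at about 25% in these data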;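 also: 0% = DMSO-treated cells and 100% = JAK inhibitor I control wells; higher means lower luminescence from reduced cell ATP and viability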
# * marks the source's active call; other numbers are inactive results; nt = not tested or not shown. An excerpt weighted towards active compounds, which were near 1.8% of everything screened.
SMILES,Ba/F3 V617F tox,APP transl inh,KLF5 inhibitor,BaF3 parental,IEC-6 cytotox,BaF3 tox 2,JAK2V617F confrm
CN(C)c1nc(N2CCN(c3ccc(F)cc3)CC2)c(C#N)c(=O)o1,28*,4,-2,13,0,-3,-8
CCN(CC)c1ccc(/C=N/Nc2nc3ccccc3[nH]2)cc1,50*,12,-52,-2,41*,5,64*
Cc1ccc(-c2cc(C(=O)Nc3cc(C)on3)c3ccccc3n2)cc1,-1,2,-21,0,8,nt,nt
CCCCn1c(SCC(=O)c2ccc(O)c(O)c2)nc2ccsc2c1=O,40*,-14,-22,12,-3,32*,88*
Cc1ccc(Cl)cc1N1CCN(C(=O)Cn2ncn3cccc3c2=O)CC1,nt,nt,-6,nt,0,nt,nt
CC(C(=O)O)N1CCCCC1 (stereo unspecified),2,nt,-12,4,-2,nt,nt
Cc1cc(Br)c(NC(=O)Cn2c([N+](=O)[O-])cnc2C)cc1C,nt,nt,15,nt,2,nt,nt
Cc1cc(SCC(=O)N/N=C/c2ccc(O)c(O)c2)c(C)cc1Br,44*,25,-16,11,-2,5,85*
COc1ccc(Nc2nc(N)nc(CCl)n2)cc1,45*,nt,-24,-1,6,-1,65*
Cc1cc(NC(=O)c2cc(-c3ccc(C)c(C)c3)nc3ccccc23)no1,63*,-6,17,5,10,0,-1
CCCCN(C(=O)c1cc2ccccc2o1)c1c(N)n(CCC)c(=O)[nH]c1=O,3,-1,-10,11,2,nt,nt
COc1cccc(N2CCN(c3ncnc4c3[nH]c3ccccc34)CC2C)c1 (stereo unspecified),0,0,-9,10,-2,nt,nt
COc1ccc(-n2c(C)cc(C3=NNC(=NC4CC4)SC3)c2C)cc1,0,-93,11,5,-6,nt,nt
O=C(N/N=C/c1cc2c3c(c1O)CCCN3CCC2)c1ccccc1O,35*,85*,5,5,-5,95*,96*
CC(C)Cc1ccc(S(=O)(=O)N2CCN(c3ccccn3)CC2)cc1,nt,nt,14,nt,-2,nt,nt
COc1ccc(NC(=O)NNC(=O)C(C)Oc2ccc3ccccc3c2)cc1OC (stereo unspecified),nt,nt,-13,nt,-15,nt,nt
Cc1ccc(-c2nc(C=Nc3ccc(O)cc3)c(O)o2)cc1,38*,66*,-11,19,5,28*,83*
COc1ccccc1CC(=O)O/N=C(\N)Cc1cccc2ccccc12,34*,9,0,8,6,-6,-5
Cc1ccc(S(=O)(=O)N2CCN(C(=O)Cc3ccc4c(c3)OCCO4)CC2)cc1C,0,7,-31,4,-8,nt,nt
COc1ccc(/C=C/C(=O)c2cc(F)ccc2OC(=O)c2ccccc2C)cc1OC,39*,97*,68*,2,88*,29*,97*
Cc1ccc(C)c(-n2c(=O)c(C#N)cc3c(=O)n4ccccc4nc32)c1,61*,-3,-9,21,-2,-2,-5
Cc1ccc(Cn2ccsc2=NC(=O)CCl)cc1,69*,-1,-31,4,93*,3,97*
CC(=O)Oc1ccc(OC(C)=O)c(SCCCCCCl)c1,85*,83*,-28,4,1,102*,97*
COC(=O)c1cn(NC(=O)c2cc([N+](=O)[O-])ccc2F)c(=O)c2ccccc12,36*,23,32,24,6,41*,97*
CCCn1c(CC)nc([N+](=O)[O-])c1S(=O)(=O)c1ccccc1,49*,14,3,8,5,-2,70*
SMILES,Ba/F3 V617F tox,APP transl inh,KLF5 inhibitor,BaF3 parental,IEC-6 cytotox,BaF3 tox 2,JAK2V617F confrm
Cc1ccc(NC(=O)/C(=C\c2ccccc2)NC(=O)/C=C/c2ccccc2)cc1,72*,-14,-11,7,-2,-4,-7
CCOC(=O)c1[nH]c(C)c(C(=O)NC2CCCCC2)c1C,100*,0,-40,6,6,-5,-21
Cc1ccc(C)c(OCc2cc(C(=O)N3CCN(c4ccccc4C)CC3C)no2)c1 (stereo unspecified),nt,nt,-42,nt,4,nt,nt
COc1ccc([N+](=O)[O-])cc1N(CC(=O)NCC1CCCO1)S(C)(=O)=O (stereo unspecified),1,-6,2,5,3,nt,nt
CC(C)Oc1ccc(CNC(=S)Nc2ccccc2)cc1Cl,nt,nt,-11,nt,-4,nt,nt
Cn1ccsc1=NC(=O)c1ccc(OC(F)(F)F)cc1,nt,nt,-135,nt,2,nt,nt
COc1cc(OC)cc(-c2nc3nc(C)c(CCC(=O)NCC(OC)OC)c(C)n3n2)c1,3,10,-11,8,-3,nt,nt
COc1ccc(OC(=O)C(C)N2C(=O)c3ccccc3C2=O)cc1 (stereo unspecified),nt,nt,-27,nt,-3,nt,nt
